Bioassay records: PubChem BioAssay, The Scripps Research Institute Molecular Screening Center
Rows were chosen to be rich in hits. Some 4.5% of all compounds tested hit in one or more screens of this group.
DAX1 inh-1 = inhibitors of human orphan nuclear receptor DAX1 (NR0B1). P51843. HEK293 Gal4-DAX1 luciferase reporter, luminescence. inhibition, % at 6.75 µM. 340,000 compounds, 0.99% hits;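 active means inhibition above the mean over all tested compounds plus 3 SD, cut at about 4.2% in these data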;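 further: inhibition shows as a rise in luminescence from relieved DAX1 repression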
Target sequence (P51843 207-470 limits assumed): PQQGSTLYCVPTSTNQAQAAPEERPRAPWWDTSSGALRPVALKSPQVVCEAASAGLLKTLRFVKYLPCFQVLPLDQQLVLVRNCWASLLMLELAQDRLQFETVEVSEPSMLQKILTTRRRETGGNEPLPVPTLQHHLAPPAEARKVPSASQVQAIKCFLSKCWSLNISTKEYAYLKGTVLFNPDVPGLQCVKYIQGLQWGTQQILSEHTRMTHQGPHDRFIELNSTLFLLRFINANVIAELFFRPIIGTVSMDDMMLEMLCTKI
ssDAF-12 act = activates DAF-12 receptor from parasite S. stercoralis | HEK293 ssDAF-12/GRIP1 lit1-tk-luc reporter, luminescence; % of 3 µM dafachronic acid response | activation, % at 6.8 µM | 370,000 compounds, 1% hits | AID 652126;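 active means activation above the mean over all tested compounds plus 3 SD, cut at about 0.9% in these data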
hgDAF-12 ag = hgDAF-12 agonism, primary luciferase screen; HEK293 GAL4-hgDAF12 UAS-luciferase reporter, agonist luminescence; normalized to butyrate control; activation, % at 6.8 µM; 370,000 compounds, 1.8% hits; AID 687014;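 active means activation above a cutoff set at the mean of all screened compounds plus 3 SD, cut at about 10% in these data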
GAA850 FXN act = increases GAA850 frataxin promoter reporter activity; HEK293 lucGAA850 FXN promoter luciferase reporter, 24 h; percent of 10 µM SAHA response; activation, % at 6 µM; 360,000 compounds, 0.56% hits;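 active means activation above the average of all compounds screened plus 3 SD, cutoff fixed separately per campaign, cut at about 7.5% in these data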
DAX1 inh-2 = DAX1 (NR0B1) inhibition, primary screen | HEK293T StAR-luciferase reporter, SF-1/DAX-1 repression relief | inhibition, % at 6.8 µM | 370,000 compounds, 1.1% hits;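 active means inhibition above the mean over all tested compounds plus 3 SD, cut at about 3.6% in these data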;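 further: higher inhibition means more luminescence from relief of DAX-1 repression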
hcDAF-12 act = H. contortus DAF-12 activation, primary screen; HEK293 hcDAF-12 lit1-tk-luc reporter, luminescence; 0% DMSO, 100% Δ7-dafachronic acid; activation, % at 6.8 µM; 370,000 compounds, 1.4% hits;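 active means activation above the mean of all tested compounds plus 3 SD, cut at about 5.5% in these data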
hgDAF12 conf = hgDAF-12 agonism, confirmation assay; shares compounds with hgDAF-12 ag; HEK293 GAL4-hgDAF12 luciferase reporter, agonist mode; percent of butyrate response; activation, % at 6.8 µM; 3,300 compounds, 80% hits;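 active means mean activation over triplicate wells above the hit cutoff derived from the earlier primary screen, cut at about 11% in these data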
LXRb DAF12 ctr = LXR-beta agonism as DAF-12 counter-screen; shares compounds with hgDAF-12 ag; 3,300 tested, under 10 active; HEK293 Gal4-LXR luciferase reporter, 24 h; activation, % at 6.8 µM; AID 743051;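 active means mean activation of the triplicate above a set limit carried over from the primary screen, none filed active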
Target sequence (P55055 whole entry, looked up, the tested form may be a part): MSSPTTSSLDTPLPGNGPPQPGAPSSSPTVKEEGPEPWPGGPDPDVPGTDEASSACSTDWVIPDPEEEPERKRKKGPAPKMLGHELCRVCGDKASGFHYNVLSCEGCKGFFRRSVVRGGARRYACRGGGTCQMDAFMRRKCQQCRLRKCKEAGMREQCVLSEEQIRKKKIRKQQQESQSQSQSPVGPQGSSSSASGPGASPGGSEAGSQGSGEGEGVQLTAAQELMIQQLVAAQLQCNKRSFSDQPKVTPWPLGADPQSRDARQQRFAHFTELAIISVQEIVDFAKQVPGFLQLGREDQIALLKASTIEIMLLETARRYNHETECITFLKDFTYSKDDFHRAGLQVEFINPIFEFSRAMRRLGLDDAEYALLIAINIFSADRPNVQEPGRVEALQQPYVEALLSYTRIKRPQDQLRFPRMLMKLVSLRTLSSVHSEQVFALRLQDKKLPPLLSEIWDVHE
Large screens that a line does not name were inactive (follow-up assays come after a bar, where shown).

CCCCNC(=O)C1(C(=O)c2ccc(OC)cc2)CC(C(=O)OCC)=NO1 (stereo not given)	none (no result: DAX1 inh-1, GAA850 FXN act)
S=C(NCc1ccco1)Nc1ccc(Br)cc1Cl	hgDAF-12 ag 13 (no result: DAX1 inh-1) | hgDAF12 conf inactive | LXRb DAF12 ctr inactive
O=C(Nc1nc2ccsc2c(=O)s1)c1ccco1	none (no result: DAX1 inh-1)
O=C(CCCc1ccncc1)c1ccccc1	hgDAF-12 ag 13 | hgDAF12 conf inactive | LXRb DAF12 ctr inactive
Cc1ccc(C)c(-c2csc(Nc3ncccn3)n2)c1	none
Cn1cccc1C(=O)N/N=C/c1c(Cl)cccc1Cl	hgDAF-12 ag 13, hcDAF-12 act 5.9 | hgDAF12 conf 12 | LXRb DAF12 ctr inactive
O=C(N/N=C/C(c1ccccc1)c1ccccc1)c1ccccc1F	none
CC(C)C/C=C1\CCc2c([nH]c3ccccc23)C1=O	none
Cc1cc(NO)nc(-c2ccc(Br)cc2)n1	hgDAF-12 ag 13 | hgDAF12 conf 19 | LXRb DAF12 ctr inactive
COc1cccc(NC(=O)/C=C/c2ccccc2[N+](=O)[O-])c1	hgDAF-12 ag 16 | hgDAF12 conf 16 | LXRb DAF12 ctr inactive
Cc1ccc(-n2c(SCC(=O)c3ccc(F)cc3)nnc2-c2cnccn2)cc1	none (no result: DAX1 inh-1, GAA850 FXN act)
CCN(CC)C(=S)SCC(=O)c1c(C)[nH]c2ccccc12	none
O=C(CSc1nnc(-c2ccccc2)n1Cc1ccco1)Nc1ccc(Oc2ccccc2)cc1	none (no result: DAX1 inh-1, GAA850 FXN act)
O=C(NCc1cccc(Cl)c1)C1Cc2c(-c3ccccc3Oc3ccccc3)ccnc2O1 (stereo not given)	none (no result: DAX1 inh-1)
Cc1cc(OCc2cc(C(=O)NC(C)c3cnn(C)c3)no2)cc(C)c1Cl (stereo not given)	hgDAF-12 ag 16 | hgDAF12 conf 13 | LXRb DAF12 ctr inactive
Cc1ccc(NC(=O)Nc2ccc(F)cc2)cc1Cl	hgDAF-12 ag 15 | hgDAF12 conf 11 | LXRb DAF12 ctr inactive
CCOc1cc(CNC2CCCC2)c(Cl)cc1OCC(=O)Nc1ccccc1	none
COC(=O)[C@]12C[C@H](CC(=O)N3CCSCC3)C(=O)N(Cc3cccc4ccccc34)C1=C[C@H](C(C)C)O[C@@H]2C1CC1	none (no result: DAX1 inh-1, GAA850 FXN act)
Cc1cc(NC(=O)c2cccs2)no1	none
COc1ccc(C(=O)N/N=C(\C)Cn2cnc([N+](=O)[O-])n2)cc1	hgDAF-12 ag 15 | hgDAF12 conf inactive | LXRb DAF12 ctr inactive
C=CCc1c(C)nc2cc(-c3ccc(C)cc3)[nH]n2c1=O	ssDAF-12 act 1.0, hgDAF-12 ag 14, hcDAF-12 act 6.3 | hgDAF12 conf 11 | LXRb DAF12 ctr inactive
CN1CCN(/N=C/c2ccc(-c3ccccc3)cc2)CC1	hgDAF-12 ag 14 | hgDAF12 conf 12 | LXRb DAF12 ctr inactive
CCOc1ccc(N2C(=O)c3ccccc3C2O)cc1 (stereo not given)	hgDAF-12 ag 20, DAX1 inh-2 3.8 | hgDAF12 conf inactive | LXRb DAF12 ctr inactive
O=C1C(C=NCCCN2CCCC2=O)=C(O)c2ccccc21	hgDAF-12 ag 19 | hgDAF12 conf inactive | LXRb DAF12 ctr inactive
Nc1nc(N)nc(-c2cccc(Br)c2)n1	hgDAF-12 ag 14, DAX1 inh-2 4.2 | hgDAF12 conf 11 | LXRb DAF12 ctr inactive
COCCCNC(=O)c1ccc(Cn2c(=O)c3ccccc3n(Cc3ccc(Br)cc3)c2=O)cc1	none (no result: DAX1 inh-1, GAA850 FXN act)
Cc1ccc2c(N)c(C#N)sc2n1	none
CN(C)c1ccc(NC(=S)OC2CCC23CCC(c2ccccc2)CC3)cc1 (stereo not given)	none (no result: DAX1 inh-1, GAA850 FXN act)
Fc1ccc2cc(-c3ccsc3)ncc2c1	none
CCC(C(=O)Nc1ccon1)c1ccccc1 (stereo not given)	none
CCN1Cc2nnn(CC3CCCCC3)c2-c2ccccc2S1(=O)=O	none (no result: DAX1 inh-1, GAA850 FXN act)
CCOC(=O)c1ccc(NCc2nc3ccccc3[nH]2)cc1	hgDAF-12 ag 15 | hgDAF12 conf inactive | LXRb DAF12 ctr inactive
COc1ccc(C2=Nc3ccccc3N(C(=O)c3ccc4c(c3)OCO4)C2C(=O)Nc2c(C)cccc2C)cc1 (stereo not given)	hgDAF-12 ag 14 (no result: DAX1 inh-1, GAA850 FXN act) | hgDAF12 conf inactive | LXRb DAF12 ctr inactive
CC(=O)c1ccc(NC(=S)NCCc2cccc(Cl)c2)cc1	hgDAF-12 ag 17 | hgDAF12 conf 12 | LXRb DAF12 ctr inactive
Cc1ccc(NC(=O)c2cc3c(s2)CCCC3)cc1	DAX1 inh-1 6.6, hgDAF-12 ag 19, DAX1 inh-2 4.2 | hgDAF12 conf 17 | LXRb DAF12 ctr inactive
C/C(CC(=O)NCc1ccc(Cl)cc1)=N\NC(=O)c1ccccc1F	ssDAF-12 act 1.5, hgDAF-12 ag 14 | hgDAF12 conf inactive | LXRb DAF12 ctr inactive
S=C(NCc1ccco1)Nc1ccc(Cl)cc1Cl	none
COc1ccc(O)c(C2=Nc3ccccc3N=C(c3ccccc3)C2)c1	hgDAF-12 ag 14 | hgDAF12 conf inactive | LXRb DAF12 ctr inactive
CC(C)[C@H](NC(=O)OC(C)(C)C)c1cc(C(=O)NCCO)c(N)s1	none (no result: DAX1 inh-1, GAA850 FXN act)
O=C(Cn1cnc2ccccc2c1=O)N1CCN(C(=O)C2CCCO2)CC1 (stereo not given)	none (no result: DAX1 inh-1, GAA850 FXN act)
COc1ccc2ccc(=O)oc2c1	none
Cc1ccccc1NC(=O)c1cnc2ccccn2c1=O	hgDAF-12 ag 16, DAX1 inh-2 4.2 | hgDAF12 conf 16 | LXRb DAF12 ctr inactive
O=C(NN1C(=O)c2ccccc2NC1c1ccco1)c1ccc([N+](=O)[O-])cc1 (stereo not given)	hgDAF-12 ag 18 | hgDAF12 conf inactive | LXRb DAF12 ctr inactive
COc1ccc(C(=O)Nc2ccc(SC(F)F)cc2)cc1	hgDAF-12 ag 15 | hgDAF12 conf 12 | LXRb DAF12 ctr inactive
COc1cccc(-c2noc(-c3ccc(Br)o3)n2)c1	hgDAF-12 ag 16, DAX1 inh-2 4.4 | hgDAF12 conf 17 | LXRb DAF12 ctr inactive
COc1cc(-c2nnc3n2CCCCC3)cc(OC)c1OC	none
Cc1occc1-c1nnc(SCC(=O)N[C@@H]2CCc3ccccc32)n1-c1ccccc1	none (no result: DAX1 inh-1, GAA850 FXN act)
Cc1ccc(N2CCN(C(=O)c3cn(CC4CCCCC4)nn3)C(C)C2)cc1 (stereo not given)	ssDAF-12 act 1.0, hgDAF-12 ag 15, DAX1 inh-2 4.3 | hgDAF12 conf 13 | LXRb DAF12 ctr inactive
NS(=O)(=O)c1ccc(NC(=O)c2ccc(-c3ccccc3)cc2)cc1	none (no result: DAX1 inh-1)
COc1ccc(Nc2nc(N)nc(CSc3nccn3C)n2)cc1	hgDAF-12 ag 21 | hgDAF12 conf 13 | LXRb DAF12 ctr inactive
CCC(/C=N/NC(=O)c1ccccc1F)CC	DAX1 inh-1 5.3, hgDAF-12 ag 18 | hgDAF12 conf inactive | LXRb DAF12 ctr inactive
COc1ccc(OCC(=O)N/N=C(\C)c2ccc(OC)cc2)cc1	none
COc1ccc(-c2nc(C#N)c(NCc3ccco3)o2)cc1	hgDAF-12 ag 16 | hgDAF12 conf 16 | LXRb DAF12 ctr inactive
